Assay [1] is described as follows: small molecules captured by biotinylated probe aFSTL3 – biochemical, small-molecule microarray, fluorescence 635/667, stem cell growth factor project, primary screen (AID 1064).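 Further: measures binding of the biotinylated anti-FSTL3 antibody to printed compounds.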 As to conditions: higher = more signal.
A short description of assay [2]: binders from COS7 lysate, DM2A8 probe, primary screen, torsin A project, cell lysate, small-molecule microarray, fluorescence 635/667 (AID 1065). To be noted: higher = more signal, COS7 lysate expressing mutant human TOR1A.
Assay [3] in a line: small molecules captured by biotinylated probe aFGF2 – biochemical, small-molecule microarray, fluorescence 635/667, stem cell growth factor project, primary screen (AID 1067).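 Further: measures binding of biotinylated aFGF2 protein to printed compounds on slides; z-score merges feature fluorescence and signal-to-noise across triplicate slides.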 As to conditions: higher = more signal.
The nature of assay [4]: small molecules captured by biotinylated probe aFGF10 – biochemical, small-molecule microarray, fluorescence 635/667, stem cell growth factor project, primary screen (AID 1071).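 Further: score merges 667 nm spot intensity and signal to noise from triplicate slides.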 As to conditions: higher = more signal.
For assay [5], the target named is Neurogenic locus notch homolog protein 2 (Homo sapiens) (UniProt Q04721). Nature of the assay: small molecules binding Notch2 protein – biochemical, small-molecule microarray, 635 nm fluorescence, stem cell growth factors, primary screen (AID 1073). To be noted: higher = more signal.
In assay [6] the target is Pro-neuregulin-1, membrane-bound isoform (Homo sapiens) (UniProt Q02297). Nature of the assay: small molecules binding neuregulin-1 protein – biochemical, small-molecule microarray, fluorescence 635/667, psychiatric disease protein project, primary screen (AID 1075).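 Further: score combines 667 nm spot fluorescence with signal to noise.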 As to conditions: NRG1 binding, 635 nm fluorescence, higher = more signal.
In assay [7] the test system is Neuregulin-1 EGF-like domain. Nature of the assay: small molecules binding NRG1 EGF domain – biochemical, small-molecule microarray, 635 nm fluorescence, primary screen (AID 1081).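 Further: binding of the protein to compounds printed on small-molecule microarray slides.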 As to conditions: higher = more signal.
Assay [8] can be described thus: FRG1 expression reporter modulators in myotubes – cell-based, C2C12 myotubes, firefly/Renilla luciferase, luminescence, FRG1 inhibition for FSHD, primary screen (AID 1084). As to conditions: FRG1 promoter luciferase, higher = more signal, called active from +8 up or from −8 down.
Assay [9] in a line: small molecules captured by biotinylated probe aFST – biochemical, small-molecule microarray, fluorescence 635/667, stem cell growth factor project, primary screen (AID 1086).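 Further: score merges 667 nm fluorescence with signal-to-noise of each printed compound spot.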 To be noted: higher = more signal.
The nature of assay [10]: binders of probe aHhip on microarray, primary screen, stem cell growth factor project, biochemical, small-molecule microarray, fluorescence 635/667 (AID 1087).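 Further: score merges spot fluorescence at 667nm with spot signal to noise ratio.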 As to conditions: higher = more signal.
Assay [11] deals with PRMT1 (protein arginine N-methyltransferase 1). Description: small molecules binding arginine methyltransferase PRMT1 – biochemical, small-molecule microarray, 635 nm fluorescence, primary screen (AID 1088).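 Further: binding of Prmt1 protein to compounds spotted on small-molecule microarray slides.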 As to conditions: higher = more signal.
A short description of assay [12]: growth effects on S. cerevisiae YJM789 – YJM789 clinical isolate, OD600, 24 h, basal, primary screen (AID 1089).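 Further: growth of clinical yeast isolate S. cerevisiae YJM 789 seeded 1000 cells per well; test concentration not given here.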 As to conditions: higher = more signal, called active from +8 up or from −8 down.
The nature of assay [13]: S. pombe growth modifiers, basal conditions – strain 972, OD600, 24 h, no modulator, primary screen (AID 1090).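 Further: basal condition with compound alone and no growth modifier present; test concentration not given here.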 To be noted: S. pombe 972 growth, higher = more signal, called active from +8 up or from −8 down.
A short description of assay [14]: budding yeast growth modifiers under rapamycin – strain BY4716, OD600, 96 h, primary screen (AID 1091). Further: test concentration not given here. As to conditions: S. cerevisiae BY4716 + rapamycin, higher = more signal, called active from +8 up or from −8 down.
Assay [15] deals with Torsin-1A-interacting protein 2 (Homo sapiens) (UniProt Q8NFQ8). Description: small molecules binding lysate-expressed LULL1 – cell lysate, human LULL1 lysate, 635/667 nm fluorescence, primary screen (AID 1092).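 Further: probe is lysate of COS7 cells overexpressing human LULL1; score merges per-feature 667 nm fluorescence with signal-to-noise.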 To be noted: small-molecule microarray, hLULL1 lysate binding, 635 nm fluorescence; higher = more signal.
Assay [16] is described as follows: optical density change of DRC41 E. coli – strain DRC41, OD650, 24 h, E. coli filamentation project, primary screen (AID 1093).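 Further: MC1000 strain lacking acrAB efflux and sulA so SOS filamentation is blocked; test concentration not given here.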 As to conditions: E. coli DRC41 growth, higher = more signal, called active from +8 up or from −8 down.
Assay [17] in a line: probe aLefty2 binding to arrayed compounds – biochemical, biotinylated probe, 635/667 nm fluorescence, primary screen (AID 1094).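 Further: score merges spot fluorescence near 667 nm with spot signal-to-noise ratio.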 To be noted: small-molecule microarray, higher = more signal.
The subject of assay [18] is Noggin (protein binding on small-molecule microarray). Nature of the assay: small molecules binding Noggin protein – biochemical, 635/667 nm fluorescence, primary screen (AID 1095).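 Further: score merges 667 nm feature fluorescence with signal to noise over triplicate slides.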 As to conditions: 635 nm fluorescence, higher = more signal.
Assay [19] concerns the target Neurogenic locus notch homolog protein 3 (Homo sapiens) (UniProt Q9UM47). Description: small molecules binding NOTCH3 protein – biochemical, 635/667 nm fluorescence, primary screen (AID 1096). As to conditions: small-molecule microarray, 635 nm fluorescence, higher = more signal.
The nature of assay [20]: probe aEGFR binding to arrayed compounds – biochemical, biotinylated probe, 635/667 nm fluorescence, primary screen (AID 1097).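 Further: probe is a biotinylated anti-EGFR antibody binding compounds printed on slides; score combines fluorescence near 667 nm and signal to noise of each spot.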 As to conditions: small-molecule microarray, higher = more signal.

Calls of active or inactive are those of the source.

Sequence of Neurogenic locus notch homolog protein 3 (Homo sapiens) (Q9UM47 whole entry, looked up): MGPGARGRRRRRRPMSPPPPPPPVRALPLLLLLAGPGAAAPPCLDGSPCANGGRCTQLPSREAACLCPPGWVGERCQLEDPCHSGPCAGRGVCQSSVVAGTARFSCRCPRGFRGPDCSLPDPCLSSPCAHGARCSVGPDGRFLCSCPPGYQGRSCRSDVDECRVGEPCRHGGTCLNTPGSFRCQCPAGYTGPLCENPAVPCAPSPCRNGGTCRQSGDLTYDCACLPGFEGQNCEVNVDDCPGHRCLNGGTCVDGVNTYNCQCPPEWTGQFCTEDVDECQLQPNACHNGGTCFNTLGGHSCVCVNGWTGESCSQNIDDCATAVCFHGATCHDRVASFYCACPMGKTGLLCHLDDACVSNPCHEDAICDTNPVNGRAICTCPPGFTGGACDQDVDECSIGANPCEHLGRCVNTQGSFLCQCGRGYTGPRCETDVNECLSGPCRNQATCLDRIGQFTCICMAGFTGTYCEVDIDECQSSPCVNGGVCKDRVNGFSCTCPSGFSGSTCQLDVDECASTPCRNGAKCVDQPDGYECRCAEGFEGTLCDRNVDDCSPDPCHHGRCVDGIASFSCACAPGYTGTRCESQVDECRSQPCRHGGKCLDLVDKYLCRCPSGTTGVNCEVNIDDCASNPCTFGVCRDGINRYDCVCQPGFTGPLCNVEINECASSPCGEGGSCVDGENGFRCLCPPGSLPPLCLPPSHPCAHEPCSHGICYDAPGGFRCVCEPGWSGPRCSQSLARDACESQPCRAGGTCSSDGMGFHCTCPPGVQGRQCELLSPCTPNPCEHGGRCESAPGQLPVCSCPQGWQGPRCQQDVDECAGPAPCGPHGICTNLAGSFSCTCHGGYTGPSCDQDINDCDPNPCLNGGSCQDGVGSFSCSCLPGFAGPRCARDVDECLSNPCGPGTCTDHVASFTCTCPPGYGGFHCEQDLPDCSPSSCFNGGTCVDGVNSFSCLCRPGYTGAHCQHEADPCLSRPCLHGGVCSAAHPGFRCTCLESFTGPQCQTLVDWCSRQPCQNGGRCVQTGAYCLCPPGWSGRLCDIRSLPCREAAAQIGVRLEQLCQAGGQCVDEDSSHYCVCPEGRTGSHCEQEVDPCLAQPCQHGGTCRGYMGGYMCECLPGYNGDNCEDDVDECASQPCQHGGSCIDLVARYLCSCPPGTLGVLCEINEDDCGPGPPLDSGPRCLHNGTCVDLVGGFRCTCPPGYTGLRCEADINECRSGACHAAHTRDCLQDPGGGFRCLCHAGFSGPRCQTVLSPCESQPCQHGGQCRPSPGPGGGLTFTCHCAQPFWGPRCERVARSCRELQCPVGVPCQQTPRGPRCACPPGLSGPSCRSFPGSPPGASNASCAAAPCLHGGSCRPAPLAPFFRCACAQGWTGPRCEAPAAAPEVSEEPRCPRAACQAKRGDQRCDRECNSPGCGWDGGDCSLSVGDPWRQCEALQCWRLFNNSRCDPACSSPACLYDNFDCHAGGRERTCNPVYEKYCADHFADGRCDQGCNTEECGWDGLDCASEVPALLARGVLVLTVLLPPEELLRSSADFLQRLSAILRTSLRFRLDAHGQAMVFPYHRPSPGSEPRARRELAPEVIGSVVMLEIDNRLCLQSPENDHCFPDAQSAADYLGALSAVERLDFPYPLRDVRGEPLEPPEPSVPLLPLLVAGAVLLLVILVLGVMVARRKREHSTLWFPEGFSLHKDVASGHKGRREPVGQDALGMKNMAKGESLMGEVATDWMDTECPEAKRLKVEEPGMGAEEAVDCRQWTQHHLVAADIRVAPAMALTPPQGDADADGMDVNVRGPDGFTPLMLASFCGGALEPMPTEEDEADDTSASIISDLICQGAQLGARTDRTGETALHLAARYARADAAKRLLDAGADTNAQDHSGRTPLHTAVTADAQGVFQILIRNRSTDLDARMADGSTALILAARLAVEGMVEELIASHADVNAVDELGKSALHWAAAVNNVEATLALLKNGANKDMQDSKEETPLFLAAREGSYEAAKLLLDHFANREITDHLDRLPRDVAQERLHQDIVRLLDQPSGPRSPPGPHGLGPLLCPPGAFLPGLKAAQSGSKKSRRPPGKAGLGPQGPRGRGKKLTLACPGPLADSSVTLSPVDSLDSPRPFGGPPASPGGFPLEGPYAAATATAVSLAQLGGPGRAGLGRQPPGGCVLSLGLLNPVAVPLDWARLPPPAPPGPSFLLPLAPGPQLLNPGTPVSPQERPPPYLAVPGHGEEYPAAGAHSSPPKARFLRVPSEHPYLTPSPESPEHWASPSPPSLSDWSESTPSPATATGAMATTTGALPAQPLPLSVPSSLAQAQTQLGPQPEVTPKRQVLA
Sequence of Pro-neuregulin-1, membrane-bound isoform (Homo sapiens) (Q02297 whole entry, looked up, the tested form may be a part, canonical isoform): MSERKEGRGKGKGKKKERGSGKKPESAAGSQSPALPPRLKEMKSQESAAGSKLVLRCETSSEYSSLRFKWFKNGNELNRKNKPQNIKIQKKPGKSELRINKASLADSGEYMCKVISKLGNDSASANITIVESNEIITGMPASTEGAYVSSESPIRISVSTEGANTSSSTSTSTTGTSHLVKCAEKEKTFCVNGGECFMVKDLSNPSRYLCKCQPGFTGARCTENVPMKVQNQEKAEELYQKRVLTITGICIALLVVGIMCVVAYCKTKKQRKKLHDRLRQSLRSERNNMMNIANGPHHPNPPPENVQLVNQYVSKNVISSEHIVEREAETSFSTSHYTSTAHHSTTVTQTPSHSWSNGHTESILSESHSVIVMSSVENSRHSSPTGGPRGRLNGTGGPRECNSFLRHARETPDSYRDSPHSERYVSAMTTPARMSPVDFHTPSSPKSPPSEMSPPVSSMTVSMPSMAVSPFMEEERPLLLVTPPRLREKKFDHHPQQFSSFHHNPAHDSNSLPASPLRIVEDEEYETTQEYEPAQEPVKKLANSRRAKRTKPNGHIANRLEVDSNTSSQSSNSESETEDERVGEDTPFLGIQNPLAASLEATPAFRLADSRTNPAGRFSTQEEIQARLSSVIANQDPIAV
Sequence of Torsin-1A-interacting protein 2 (Homo sapiens) (Q8NFQ8 whole entry, looked up): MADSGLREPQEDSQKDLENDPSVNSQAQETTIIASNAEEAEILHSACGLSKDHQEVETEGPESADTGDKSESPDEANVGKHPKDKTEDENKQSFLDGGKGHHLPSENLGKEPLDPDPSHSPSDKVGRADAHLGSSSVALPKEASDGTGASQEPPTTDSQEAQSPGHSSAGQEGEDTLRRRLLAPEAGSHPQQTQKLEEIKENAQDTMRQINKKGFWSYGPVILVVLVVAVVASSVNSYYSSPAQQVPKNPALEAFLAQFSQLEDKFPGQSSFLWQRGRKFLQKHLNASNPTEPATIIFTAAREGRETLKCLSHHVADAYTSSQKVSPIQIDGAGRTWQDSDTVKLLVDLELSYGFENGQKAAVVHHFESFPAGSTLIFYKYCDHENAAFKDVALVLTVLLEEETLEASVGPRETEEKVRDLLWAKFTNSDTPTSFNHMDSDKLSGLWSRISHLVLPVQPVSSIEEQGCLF

On to `C=CCC(OC(C)=O)[C@@H]1[C@@H](N(Cc2cc3ccccc3o2)C(=O)c2ccc(-c3ccccc3)cc2)c2cc(OCCCO)ccc2N1C(=O)Cc1ccc2ccccc2c1` (stereo not given in full), for which the composite z-score in [1] is 0.179; in [2], -0.499; in [3] it was -0.0428; in [4], 0.101; in [5], -0.14; in assay [6] it was -0.0892. Also, the composite z-score in assay [7] is -0.5; in assay [9] it was 0.261; in [10] it was 0.17; in assay [11], -0.598; in [15] it was 0.898; in assay [17], -0.166. For the same molecule, the composite z-score in assay [18] is -0.125; in [19], -0.376; in [20], -0.166. Also, the z-score in [8] was -1.28 (inactive); in assay [12], 1.06 (inactive); in assay [13], 0.263 (inactive); in [14], 1.49 (inactive); in [16], 0.0672 (inactive).
Turning to `CC(c1ccccc1)C(O)C1C=CC2C(=O)N(Cc3ccccc3)C(=O)C2N1n1cnnc1` (stereo not given), the composite z-score is -0.0479 in assay [1]; 0.327 in assay [2]; -0.0165 in [3]; 0.351 in assay [4]; 1.07 in [5]; 0.446 in assay [6]. Moreover, the composite z-score in assay [7] came out at 1.01; in assay [9] it was 0.541; in assay [10] it was 0.0373; in assay [11], 0.418; in assay [15], 1.6; in assay [17] it was 0.0524. Besides, the composite z-score in assay [18] is 0.483; in [19], 0.728; in assay [20] it was 0.08. The z-score was -0.0355 (inactive) in assay [8]; -1.04 (inactive) in assay [12]; -0.0262 (inactive) in [13]; 0.496 (inactive) in assay [14]; -1.27 (inactive) in [16].
Regarding `CCCCC(=O)N(Cc1ccccc1F)[C@@H]1CC(C(=O)NCCO)=C[C@H](Oc2c(I)cc(CO)cc2OC)[C@H]1O`, the composite z-score in assay [1] is -0.451; in [2], 0.686; in assay [3] it was -0.0462; in assay [4] it was 0.228; in [5], 1.17; in assay [6], 1.47. The composite z-score in assay [7] is 1.42; in assay [9], 0.442; in assay [10], 0.27; in [11], 1.54; in [15], 1.83; in assay [17] it was -0.0718. Also, the composite z-score in assay [18] was found to be 2.04; in assay [19] it was 1.04; in assay [20] it was 0.0209. The z-score in assay [8] was -0.84 (inactive); in assay [12], 0.41 (inactive); in [13] it was -1.91 (inactive); in [14] it was -1.02 (inactive); in assay [16], 0.772 (inactive).
For `O=C(NCCN1CCOCC1)[C@@H]1c2ccccc2C(=O)N(Cc2cc(F)cc(C(F)(F)F)c2)[C@H]1c1ccc(CO)cc1`, the composite z-score in assay [1] was -0.0058; in assay [2] it was 1.09; in [3], -0.188; in assay [4], -0.71; in [5], -0.987; in assay [6] it was 1.25. Besides, the composite z-score in assay [7] is 0.591; in assay [9], -0.234; in [10] it was -0.199; in assay [11], 1.54; in assay [15], 3.05; in assay [17] it was -0.22. Further, the composite z-score in assay [18] is 0.935; in assay [19], 0.58; in assay [20] it was -0.149. The z-score in assay [8] is -0.0497 (inactive); in assay [12], -0.718 (inactive); in [13] it was -0.447 (inactive); in [14], -0.405 (inactive); in assay [16] it was -0.356 (inactive).
For the molecule `COC(=O)[C@@]1(Cc2ccc(OC)cc2)[C@H]2c3cc(C(=O)N4CCCC4)n(C[C@H](O)CO)c3C[C@H]2CN1C(=O)c1ccccc1`, the composite z-score is 0.288 in [1]; -0.0909 in assay [2]; 0.198 in assay [3]; 0.673 in assay [4]; 1.13 in assay [5]; 1.17 in assay [6]. The composite z-score in assay [7] is 0.531; in [9], 0.488; in [10], 0.0749; in [11], -0.448; in assay [15], 2.4; in assay [17] it was 0.0069. The values for the composite z-score in [18], in assay [19] and in [20] were -0.533, 0.355 and -0.175, respectively. Further, the z-score in [8] is 1.13 (inactive); in assay [12], 0.659 (inactive); in [13], 1.13 (inactive); in assay [14], 0.454 (inactive); in assay [16], -0.0765 (inactive).
As to `CN1C(=O)C2C=CC(C(O)C(c3ccccc3)c3ccccc3)N(Nc3ccccc3)C2C1=O` (stereo not given), the composite z-score in [1] is -0.0907; in assay [2] it was 0.403; in assay [3], 0.0814; in [4] it was 0.868; in assay [5] it was 1.48; in [6], 1.94. Moreover, the composite z-score was 1.21 in assay [7]; 1.37 in [9]; -0.131 in assay [10]; 1.55 in [11]; 3.46 in [15]; 0.0336 in assay [17]. Also, the composite z-score in assay [18] is -0.152; in [19] it was 1.05; in assay [20], 0.0209. Besides, the z-score in assay [8] was -0.704 (inactive); in assay [12], -0.272 (inactive); in assay [13], -0.346 (inactive); in [14], -0.125 (inactive); in assay [16], -1.7 (inactive).
On to `O=C1OCCC/C=C\[C@H]2OC34C=CCN(CCN5CCOCC5)C(=O)[C@H]3N(CCO)C(=O)[C@@H]4C12` (stereo not given in full), for which the composite z-score was -0.163 in [1]; -0.435 in assay [2]; -0.154 in assay [3]; -0.313 in assay [4]; -1.12 in assay [5]; -0.501 in assay [6]. For the same molecule, the composite z-score is 0.843 in assay [7]; -0.382 in assay [9]; -0.137 in [10]; -0.833 in [11]; -0.534 in assay [15]; -0.18 in assay [17]. Moreover, the composite z-score is -0.915 in assay [18], -1.23 in [19] and -0.244 in [20]. The z-score in assay [8] is 0.808 (inactive); in assay [12], 0.14 (inactive); in assay [13], 0.774 (inactive); in assay [14], -0.131 (inactive); in assay [16], 1 (inactive).
For the molecule `O=C(CS)NCCCCCNC(=O)[C@H]1C[C@H]2C(=O)N[C@@H](Cc3ccccc3)C(=O)N2[C@H]1c1cccc(OCCO)c1`, the composite z-score is 0.0238 in assay [1]; 1.31 in [2]; -0.0195 in assay [3]; 1.16 in assay [4]; 0.617 in assay [5]; 0.244 in assay [6]. The composite z-score in [7] is 1.33; in assay [9], 0.551; in assay [10], -0.156; in [11] it was 1.52; in assay [15], 2.55; in assay [17], 0.0669. The composite z-score in [18] was determined as 1.44; in assay [19] it was 1.09; in assay [20], 0.12. Also, the z-score is -0.676 (inactive) in assay [8]; -3.02 (inactive) in assay [12]; -0.991 (inactive) in assay [13]; -0.276 (inactive) in assay [14]; 1.94 (inactive) in assay [16].
For `CCOC(=O)C1=CC[C@@H](c2ccccc2)N(S(=O)(=O)c2ccc(C)cc2)[C@H]1c1ccc(C#N)cc1`, the composite z-score in assay [1] was -0.0221; in assay [2], 0.381; in assay [3], 0.054; in [4], 0.359; in [5] it was 1.43; in assay [6] it was 1. Also, the composite z-score in assay [7] is 1.01; in assay [9], 0.832; in assay [10] it was -0.161; in assay [11] it was 0.852; in assay [15], 2.73; in assay [17] it was 0.0163. In addition, the composite z-score in assay [18] was -0.232; in assay [19] it was 1.11; in [20], 0.136. Moreover, the z-score in assay [8] was -1.59 (inactive); in assay [12], -0.624 (inactive); in [13], 0.553 (inactive); in [14], 1.18 (inactive); in assay [16], -0.883 (inactive).

(Values after PubChem BioAssay.)
